We go through 27 molecules from PubChem BioAssay (NCATS).

SMILES strings stand for the structures. Inconclusive results are not listed. Values without a mark were called inactive. The source made the active and inactive calls. The call rests on the fitted dose curve; in most records, active means well fitted curve in the direction sought with a large enough effect; inconclusive means small, poorly fitted or top-dose-only effect, or another doubt; inactive means no such curve, though single readings can be large; an effect the other way counts as inactive or inconclusive.

Experiment [1] concerns the target Aldehyde dehydrogenase, mitochondrial (Homo sapiens) (UniProt P05091). As to the kind of experiment: qHTS for Inhibitors of the Aldehyde Dehydrogenase Family (ALDH2) Primary screen (AID 2061308). Further: nearly all actives have a fitted effect of over 55% in size. Further: potency means the concentration at half of the fitted maximal effect.
The target of experiment [2] is Retinaldehyde dehydrogenase 3 (Homo sapiens) (UniProt P47895). The experiment in a line: qHTS for Inhibitors of the Aldehyde Dehydrogenase Family (ALDH1A3) Validation screen (AID 2061312). Further: nearly all actives have a fitted effect of over 45% in size.
The target is the same in experiment [3]. As to the kind of experiment: qHTS for Inhibitors of the Aldehyde Dehydrogenase Family (ALDH1A3) Primary screen (AID 2061315).
The target is the same in experiment [4]. The experiment in a line: qHTS for Inhibitors of the Aldehyde Dehydrogenase Family (ALDH1A3) Confirmatory screens (AID 2061311). Further: potency means the concentration at half of the fitted maximal effect; nearly all actives have a fitted effect of over 60% in size.
Experiment [5] concerns the target Aldehyde dehydrogenase 1A1 (Homo sapiens) (UniProt P00352). As to the kind of experiment: qHTS for Inhibitors of the Aldehyde Dehydrogenase Family (ALDH1A1) Confirmatory screens (AID 2061316). Further: potency means the concentration at half of the fitted maximal effect; nearly all actives have a fitted effect of over 65% in size.
The nature of experiment [6]: BET inhibitor-based combinations targeting novel dependencies in MECOM-rearranged (r) AML: SET-2 cell line (AID 2202231). Further: potency means the concentration at half of the fitted maximal effect; nearly all actives have a fitted effect of over 35% in size. The conditions noted are these: SET-2 AML cells viability, CellTiter-Glo luminescence, 48 h; viability: stronger effect = lower value, concentration not given here. Put shortly: (§1)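 Viability of cells (500 per well) is scored by luminescent CellTiter-Glo at 48 hr post-dosing. Eleven-point titrations are normalized to DMSO and empty controls and reduced to AUC values.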

A short description of experiment [7]: BET inhibitor-based combinations targeting novel dependencies in MECOM-rearranged (r) AML: OCI-AML3 cell line (AID 2202232). Further: potency means the concentration at half of the fitted maximal effect; nearly all actives have a fitted effect of over 35% in size. The settings on record: Potency: OCI-AML3 viability. Put shortly:
as §1

Experiment [8] in a line: BET inhibitor-based combinations targeting novel dependencies in MECOM-rearranged (r) AML: MV-4-11 cell line (AID 2202233). Further: potency means the concentration at half of the fitted maximal effect; nearly all actives have a fitted effect of over 45% in size. An outline of the steps:
(§2)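 Using pin-tool transfer, drugs were added in 11 doses to cells (500/well), incubated 48 hr, and assessed with CellTiter-Glo. Z-AUC is a mean-centring transformation applied separately to each screened line.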

A short description of experiment [9]: BET inhibitor-based combinations targeting novel dependencies in MECOM-rearranged (r) AML: HNT-34 cell line (AID 2202234). Further: potency means the concentration at half of the fitted maximal effect; nearly all actives have a fitted effect of over 35% in size. An outline of the steps: as §2
The nature of experiment [10]: BET inhibitor-based combinations targeting novel dependencies in MECOM-rearranged (r) AML: UCSD-AML1 cell line (AID 2202235). Further: potency means the concentration at half of the fitted maximal effect; nearly all actives have a fitted effect of over 40% in size. Put shortly: as §2
A short description of experiment [11]: BET inhibitor-based combinations targeting novel dependencies in MECOM-rearranged (r) AML: AML-191 cell line (AID 2202236; further: potency means the concentration at half of the fitted maximal effect; nearly all actives have a fitted effect of over 35% in size). An outline of the steps: as §1
A short description of experiment [12]: BET inhibitor-based combinations targeting novel dependencies in MECOM-rearranged (r) AML: AML-194 cell line (AID 2202237; further: potency means the concentration at half of the fitted maximal effect; nearly all actives have a fitted effect of over 40% in size). Put shortly: as §1

Consider `Cc1ccc(O)cc1Nc1ccnc(Nc2cccc(C(N)=O)c2)n1`, for which the Potency result in experiment [1], in [2] and in [3] was “inactive” each time.
As to `C[C@]12CC[C@@H]3c4ccc(O)c(O)c4CC[C@H]3[C@@H]1CCC2=O`, the results for the Potency in experiment [1], in experiment [4] and in [5] were 15.8 µM (active), 15.9 µM (active) and 1.59 µM (active), respectively.
Turning to `Cc1ccc(CNc2cccc(N3CCCCC3)c2)cc1`, the Potency entry in experiment [1] and in [3] was “inactive” in each case. The Potency in experiment [4] is 22.5 µM (active).
For the molecule `CCOc1cc(C(C)(C)C)ccc1C1=NC(C)(c2ccc(Cl)cc2)C(C)(c2ccc(Cl)cc2)N1C(=O)N1CCN(CCCS(C)(=O)=O)CC1` (stereo not given), the Potency entry in experiment [1], in experiment [2] and in experiment [3] was “inactive” throughout.
With `Cc1ccccc1-c1cc(N2CCN(C)CC2)ncc1N(C)C(=O)C(C)(C)c1cc(C(F)(F)F)cc(C(F)(F)F)c1`, the Potency entry in experiment [1], in experiment [2] and in experiment [3] was “inactive” in each case.
Take `CC(=O)N1CCN([C@H]2CCN(C(=O)N(C)[C@H](C)c3cc(C(F)(F)F)cc(C(F)(F)F)c3)[C@@H](c3ccc(F)cc3C)C2)CC1`: the Potency entry in experiment [1], in experiment [2] and in experiment [3] was “inactive” in each case.
With `NC(=O)C1CCN(c2nc(-c3ccccc3-c3ccccc3)cs2)CC1`, the Potency entry in experiment [1] is “inactive”. Moreover, the Potency is 2.83 µM (active) in experiment [4] and 3.18 µM (active) in [5].
As to `C[C@H]1[C@H](C)C[C@@H](C(=O)O)C2CC[C@]3(C)C(=CC[C@@H]4[C@@]5(C)CC[C@H](O)C(C)(C)[C@@H]5CC[C@]43C)[C@@H]21` (stereo not given in full), the Potency result in experiment [1], in experiment [2] and in [3] was “inactive” in each case.
With `COc1cc(/C=C/C(=O)N2CCN(CC(=O)N3CCCC3)CC2)cc(OC)c1OC`, the Potency result in experiment [1], in experiment [2] and in [3] was “inactive” throughout.
Consider `CC(C)(C(=O)NCC(F)(F)C(F)(F)F)C(=O)NC1C(=O)Nc2ccccc2-c2ccccc21` (stereo not given), for which the Potency result in experiment [1], in experiment [2] and in [3] was “inactive” in each case.
Turning to `CNC(=O)c1ccccc1Nc1nc(Nc2ccc3c(c2OC)CCCC(N2CCN(CCO)CC2)C3)ncc1Cl` (stereo not given), the Potency result in experiment [1], in experiment [2] and in experiment [3] was “inactive” in each case.
As for `Cc1cn(C2C=CC(CO)O2)c(=O)[nH]c1=O` (stereo not given), the Potency entry in experiment [1], in experiment [2] and in [3] was “inactive” throughout.
Turning to `N#Cc1ccc(COC[C@H]2O[C@@H](n3c(NCc4ccc(Cl)c(Cl)c4)nc4c(N)ncnc43)[C@H](O)[C@@H]2O)cc1`, the Potency entry in experiment [1], in experiment [2] and in [3] was “inactive” in each case. Besides, the Potency in [6] is 7.42 µM (active); in [7] it was 2.63 µM (active); in experiment [8], 14.8 µM (active); in [9] it was 2.95 µM (active); in [10] it was 2.63 µM (active).
As to `COc1ccc(NS(=O)(=O)c2sc3ccc(Cl)cc3c2C)cc1N1CCNCC1`, the Potency entry in experiment [1], in experiment [2] and in experiment [3] was “inactive” each time.
For `N#CC(CCCN1CCC(O)(c2ccc(Cl)cc2)CC1)(c1ccccc1)c1ccccc1`, the Potency entry in experiment [1], in experiment [2] and in experiment [3] was “inactive” in each case.
On to `COc1cc(N(C)CCN(C)C)c(N)cc1Nc1nccc(-c2cn(C)c3ccccc23)n1`, for which the Potency entry in experiment [1], in [2] and in experiment [3] was “inactive” throughout.
In the case of `COc1c(Nc2ncc(Cl)c(N[C@H]3[C@@H](C(N)=O)[C@@H]4C=C[C@H]3C4)n2)ccc2c1CC[C@@H](N1CCOCC1)CC2`, the Potency entry in experiment [1], in experiment [2] and in experiment [3] was “inactive” each time.
`NC(=O)N1CCC(CC(=O)N2CCC(C3c4ncc(Br)cc4CCc4cc(Cl)cc(Br)c43)CC2)CC1` (stereo not given): the Potency result in experiment [1], in experiment [2] and in [3] was “inactive” in each case.
In the case of `CC[C@H]1OC(=O)[C@H](C)[C@@H](O[C@H]2C[C@@](C)(OC)[C@@H](O)[C@H](C)O2)[C@H](C)[C@@H](O[C@@H]2O[C@H](C)C[C@H](N(C)C)[C@H]2O)[C@](C)(O)C[C@@H](C)C(=O)[C@H](C)[C@H]2OC(=O)O[C@@]21C`, the Potency result in [1], in [2] and in experiment [3] was “inactive” throughout.
In the case of `Fc1ccc(C2CCNC[C@H]2COc2ccc3c(c2)OCO3)cc1` (stereo not given in full), the Potency result in experiment [1], in [2] and in experiment [3] was “inactive” each time.
Regarding `O=C(/C=C\n1cnc(-c2cc(C(F)(F)F)cc(C(F)(F)F)c2)n1)N1CC(F)(F)C1`, the Potency result in [1], in experiment [2] and in [3] was “inactive” in each case. The Potency was 1.66 µM (active) in [6]; 2.63 µM (active) in experiment [7]; 1.32 µM (active) in [8]; 5.25 µM (active) in experiment [9]; 0.934 µM (active) in experiment [10]; 1.32 µM (active) in [11]. Further, the Potency in experiment [12] is 1.05 µM (active).
With `COc1ccc(C2=N[C@@H](c3ccc(Cl)cc3)[C@@H](c3ccc(Cl)cc3)N2C(=O)N2CCNC(=O)C2)c(OC(C)C)c1`, the Potency entry in experiment [1], in experiment [2] and in [3] was “inactive” throughout.
For `CCCC1(CCC)CCC2(CCN(CCCN(CC)CC)C2)CC1`, the Potency result in experiment [1], in experiment [2] and in [3] was “inactive” in each case. For the same molecule, the Potency was 5.9 µM (active) in [6]; 7.42 µM (active) in experiment [7]; 6.61 µM (active) in experiment [8]; 4.68 µM (active) in [9]; 8.33 µM (active) in experiment [10]; 9.34 µM (active) in [11]. For the same molecule, the Potency in [12] is 9.34 µM (active).
As for `NC(=O)C(CCC(F)(F)F)N(Cc1ccc(-c2ncon2)cc1F)S(=O)(=O)c1ccc(Cl)cc1` (stereo not given), the Potency result in experiment [1], in experiment [2] and in experiment [3] was “inactive” each time.
Regarding `O=C(NC1(c2ccccc2)CC1)c1c(CN2CCC(N3CCCCC3)CC2)c(-c2cccc(C(F)(F)F)c2)nc2cc(Br)ccc12`, the Potency result in experiment [1], in [2] and in experiment [3] was “inactive” in each case.
Consider `C[C@@H](CN1CCC(n2c(=O)[nH]c3cc(Cl)ccc32)CC1)NC(=O)c1ccc2ccccc2c1`, for which the Potency entry in experiment [1], in [2] and in [3] was “inactive” throughout.
As to `CCN(CC)CCN(Cc1ccc(-c2ccc(C(F)(F)F)cc2)cc1)C(=O)Cn1c(SCc2ccc(F)cc2)nc(=O)c2c1CCC2`, the Potency result in [1], in [2] and in [3] was “inactive” in each case.
